High-throughput results: PubChem BioAssay, Broad Institute
IDE exosite inh = insulin-degrading enzyme (human) exo-site inhibition; purified IDE, FL-6b probe fluorescence polarization; hits give low values; P14735; z-score at 20 µM; 17,000 tested, 6.3% active;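 active means z-score of -3 or lower, meaning strong loss of probe binding signal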;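 further: His-tagged human IDE residues 42-1019 made in E. coli with 30 nM FL-6b probe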
Target sequence (P14735 42-1019 limits assumed): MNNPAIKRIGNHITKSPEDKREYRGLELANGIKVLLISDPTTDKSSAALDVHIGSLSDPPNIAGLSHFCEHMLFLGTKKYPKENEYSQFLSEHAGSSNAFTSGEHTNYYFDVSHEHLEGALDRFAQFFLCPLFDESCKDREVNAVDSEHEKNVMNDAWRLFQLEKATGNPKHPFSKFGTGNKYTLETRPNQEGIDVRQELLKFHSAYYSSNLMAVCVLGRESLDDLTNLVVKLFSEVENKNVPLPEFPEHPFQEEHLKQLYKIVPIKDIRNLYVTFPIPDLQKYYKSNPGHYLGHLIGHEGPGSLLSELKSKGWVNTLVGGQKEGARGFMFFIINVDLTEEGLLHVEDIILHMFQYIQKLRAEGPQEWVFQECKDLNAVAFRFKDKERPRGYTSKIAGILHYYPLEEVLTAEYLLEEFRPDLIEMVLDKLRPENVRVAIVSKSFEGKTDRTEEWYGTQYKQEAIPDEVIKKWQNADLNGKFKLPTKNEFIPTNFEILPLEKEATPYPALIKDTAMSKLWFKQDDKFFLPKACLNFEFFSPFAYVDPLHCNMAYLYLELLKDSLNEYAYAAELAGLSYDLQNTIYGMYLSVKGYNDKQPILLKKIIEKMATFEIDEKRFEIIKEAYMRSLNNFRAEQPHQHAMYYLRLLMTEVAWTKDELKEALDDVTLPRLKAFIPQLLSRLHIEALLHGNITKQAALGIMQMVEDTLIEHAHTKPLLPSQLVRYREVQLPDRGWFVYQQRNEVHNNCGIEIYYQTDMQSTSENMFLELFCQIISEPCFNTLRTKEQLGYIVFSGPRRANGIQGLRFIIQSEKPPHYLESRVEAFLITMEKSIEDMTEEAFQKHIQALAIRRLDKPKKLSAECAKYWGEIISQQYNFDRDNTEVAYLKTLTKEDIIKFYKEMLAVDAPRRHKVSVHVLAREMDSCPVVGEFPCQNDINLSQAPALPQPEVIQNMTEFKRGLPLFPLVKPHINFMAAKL
Starred values were filed as active, the others as inactive. Only a selection was taken, and hits are over-represented in it overall.

SMILES | IDE exosite inh
COc1cccc(C#Cc2ccc([C@H]3[C@@H](C#N)N(C(=O)C4CCC4)[C@@H]3CO)cc2)c1 | -0.0363
Cc1ccccc1-c1ccc(C2[C@H]3CNC[C@@H]2N3S(=O)(=O)c2cn(C)cn2)cc1 (stereo not given in full) | -4.9*
COc1ccccc1C#Cc1ccc([C@H]2[C@H]3CN(C(=O)C4CCC4)CCCCN3[C@H]2CO)cc1 | -17.5*
COc1ccc2c3c([nH]c2c1)[C@@H](CO)N(C(=O)Nc1ccc(F)cc1)CC31CCN(C(=O)Cc2ccncc2)CC1 | -0.842
O=C(CN1CCOCC1)N1CC(=O)N2[C@@H](CO)[C@H](c3ccc(-c4ccccc4)cc3)[C@@H]2C1 | 1.49
CC(=O)N1CCCCN2[C@H](CO)[C@H](c3ccc(C#Cc4ccccc4F)cc3)[C@H]2C1 | -7.26*
COCC(=O)N1[C@H](CO)[C@H](c2ccccc2-c2ccccc2)[C@@H]1C#N | 2.67
C[C@@H]1CN([C@@H](C)CO)C(=O)CCCn2nncc2CO[C@H]1CN(C)C(=O)Nc1ccc2c(c1)OCCO2 | -1.11
C[C@H](NC(=O)C[C@H]1CC[C@H]2[C@H](COc3ccc(NC(=O)C4CCOCC4)cc3C(=O)N2C)O1)c1ccccc1 | -1.27
C[C@H](O)C#Cc1ccc([C@H]2[C@@H](CO)N3CCCCN(C(=O)c4ccc(F)cc4)C[C@H]23)cc1 | 0.811
O=C(Cc1cccnc1)N1CC(=O)N2[C@H](C1)[C@@H](c1ccc(/C=C/c3ccccc3)cc1)[C@@H]2CO | -4.73*
COCC(=O)N1[C@H](C#N)[C@H](c2ccccc2C2=CCCCC2)[C@@H]1CO | 1.84
COc1ccc(-c2ccc([C@H]3[C@@H](CO)N4CCCCN(C(=O)c5ccc(F)cc5)C[C@@H]34)cc2)cc1 | 2.68
COc1cccc(C#Cc2ccc([C@H]3[C@H]4CN(C(C)=O)CC(=O)N4[C@H]3CO)cc2)c1 | -7.95*
COCC(=O)N1CC(=O)N2[C@H](C1)[C@@H](c1ccc(-c3ccccc3F)cc1)[C@@H]2CO | -2.63
O=C(c1ccc(F)cc1)N1CC(=O)N2[C@@H](CO)[C@@H](c3ccc(C4=CCCC4)cc3)[C@@H]2C1 | 5.35
O=C(CC1CC1)N1CC2(C1)[C@H](c1ccccc1)[C@H](CO)N2C(=O)c1ccccn1 | -1.24
O=C(C[C@H]1CC[C@@H]2[C@H](COC[C@H](O)CN2Cc2ccc(C(F)(F)F)cc2)O1)N1CCc2ccccc2C1 | 0.762
COc1ccc2c3c(n(C)c2c1)[C@@H](CO)NCC31CN(C(=O)Nc2ccccc2F)C1 | 1.4
O=C(Nc1ccccc1F)N1C[C@H]2[C@@H](c3ccccc31)[C@H](CO)N2C(=O)Cc1cccnc1 | -0.852
CO[C@@H](CN(C)Cc1ccc2c(c1)OCO2)[C@H](C)CN(C(=O)Nc1ccc(F)cc1)[C@H](C)CO | 0.217
CCC(=O)N1[C@H](CO)[C@H]2c3ccccc3N(S(=O)(=O)c3ccc(F)cc3)C[C@H]21 | 2.89
CO[C@H]1CN(C)C(=O)c2cc(NC(=O)c3cnccn3)ccc2OC[C@H](C)NC[C@@H]1C | 0.0508
COCCNC(=O)C[C@@H]1CC[C@@H]2[C@H](COC[C@@H](O)CN2C(=O)c2cc(Cl)cc(Cl)c2)O1 | 1.32
O=C(C1CC1)N1CC(=O)N2[C@@H](CO)[C@@H](c3ccc(C#CCc4ccccc4)cc3)[C@@H]2C1 | -3.26*
SMILES | IDE exosite inh
N#C[C@H]1[C@H](c2ccc(-c3cccnc3)cc2)[C@@H](CO)N1C(=O)C1CCOCC1 | 0.797
CN(C)C(=O)c1ccc(-c2ccccc2[C@@H]2[C@@H](C#N)N(C(=O)C3CCCCC3)[C@H]2CO)cc1 | 1.79
O=C(Cc1ccccn1)N1CC(=O)N2[C@H](CO)[C@@H](c3ccc(C#CC4CCCCC4)cc3)[C@H]2C1 | -0.35
COCC(=O)Nc1ccc2c(c1)[C@H]1C[C@H](CC(=O)N3CCOCC3)O[C@H](CO)[C@H]1O2 | -0.603
CN(C)CC#Cc1ccc([C@@H]2[C@@H](CO)N3C(=O)CN(C(=O)c4cccnc4)C[C@@H]23)cc1 | 3.56
C[C@H](CO)N1C[C@H](C)[C@@H](CN(C)CC2CC2)Oc2ccc(NC(=O)CCC(F)(F)F)cc2CC1=O | -0.172
O=C(C1CC1)N1CC(=O)N2[C@H](C1)[C@H](c1ccc(C#CCc3ccccc3)cc1)[C@@H]2CO | -4.55*
O=C(Nc1cccc(F)c1)N1CC(=O)N2[C@H](CO)[C@@H](c3ccc(C#CC4CC4)cc3)[C@@H]2C1 | -0.424
Cc1ccccc1-c1ccc([C@H]2[C@@H](CO)N3CCCCN(C(=O)CN4CCOCC4)C[C@H]23)cc1 | -9.85*
C/C=C/c1ccc([C@@H]2[C@@H](CN(C)C(=O)CN(C)C)N(C(C)=O)[C@H]2CO)cc1 | 2.53
CN(C)CC(=O)N1CC2(C1)[C@@H](c1ccccc1)[C@@H](CO)N2Cc1cc(F)ccc1F | -0.681
CCC(=O)N1[C@@H](CO)[C@@H](c2ccc(-c3cccnc3)cc2)[C@@H]1CN(CC)C(C)=O | 1.59
COc1ccc(-c2ccc([C@H]3[C@H]4CN(C(=O)Cc5ccccn5)CC(=O)N4[C@H]3CO)cc2)cc1 | -0.835
COc1cccc(-c2ccc([C@@H]3[C@@H](CO)N4CCCCN(C(=O)NC(C)C)C[C@@H]34)cc2)c1 | -5.97*
C/C=C/c1ccc(C2[C@@H]3CN(C(=O)Cc4ccncc4)C[C@H]2N3)cc1 (stereo not given in full) | 2.82
COc1cccc(S(=O)(=O)N2C[C@@H](O)COC[C@@H]3O[C@@H](CC(=O)NCCCN4CCOCC4)CC[C@H]32)c1 | 1.17
CN(C)CC#Cc1ccc([C@@H]2[C@H]3CN(C(=O)C4CCC4)CCCCN3[C@H]2CO)cc1 | 0.919
N#C[C@H]1[C@H](c2ccc(-c3cccc(F)c3)cc2)[C@H](CO)N1C(=O)c1cccnc1 | -5.95*
O=C(C[C@@H]1CC[C@@H]2[C@H](COC[C@H](O)CN2S(=O)(=O)c2cccc(F)c2)O1)NCc1ccncn1 | 2.56
O=C1CN(S(=O)(=O)c2ccccc2)C[C@@H]2[C@H](c3ccc(Br)cc3)[C@H](CO)N12 | 1.02
COc1cccc(C#Cc2ccc([C@H]3[C@@H](CO)N4C(=O)CN(C(=O)Cc5cccnc5)C[C@H]34)cc2)c1 | -2.02
O=C(C1CCC1)N1CC(=O)N2[C@H](CO)[C@@H](c3ccc(C#CCc4ccccc4)cc3)[C@H]2C1 | 2.23
OC[C@H]1[C@@H](c2ccc(-c3ccc(F)cc3)cc2)[C@H]2CN(Cc3cccnc3)CCCCN21 | 3.43
Cc1noc(C)c1NC(=O)N(C)C[C@H]1OCc2cnnn2CCCC(=O)N([C@@H](C)CO)C[C@@H]1C | -1.09
COc1cccc(C#Cc2ccc([C@H]3[C@H]4CN(C(=O)Cc5ccccc5)CC(=O)N4[C@H]3CO)cc2)c1 | -1.79
SMILES | IDE exosite inh
O=C(NC[C@H]1[C@H](c2ccccc2)[C@@H](CO)N1Cc1cccnc1)c1ccccn1 | 0.143
O=C(c1ccccc1)N1CC(=O)N2[C@H](C1)[C@H](c1ccc(/C=C/c3ccccc3)cc1)[C@@H]2CO | -2.24
O=C(Nc1ccc(F)cc1)N1CCCCN2[C@H](CO)[C@@H](c3ccc(C4=CCCCC4)cc3)[C@H]2C1 | 4.99
O=C(Cc1cccnc1)N1CC(=O)N2[C@H](C1)[C@@H](c1ccc(C#CC3CCCCC3)cc1)[C@@H]2CO | 0.59
COCC(=O)N1[C@H](CO)[C@H](c2ccc(C#Cc3ccccc3F)cc2)[C@@H]1C#N | -2.25
CCCNC(=O)N1CC(=O)N2[C@H](CO)[C@@H](c3ccc(-c4ccc(C)cc4)cc3)[C@H]2C1 | -3.06*
COc1ccccc1-c1ccc([C@H]2[C@@H](CO)N(C(=O)NC(C)C)[C@H]2C#N)cc1 | -16.3*
Cc1cccc(-c2ccc([C@H]3[C@@H](CO)N4CCCCN(Cc5cncnc5)C[C@@H]34)cc2)c1 | -1.13
